Source: PubChem (several laboratories)
This is a sample that favours compounds with a hit; in the whole collection about 9.7% have one here.
BAP1 block: inhibitors of human BAP1 deubiquitinase; AID 436; calls only at 20 µM; recombinant BAP1, Ub-AMC hydrolysis fluorescence kinetic; active compounds read low; actives 0.48% (n = 72,000);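 active = activity remaining at or below 50% of control, provided the compound also passes the data quality filters; inactive = the rest, including low values that fail the filters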;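 note: 100% = DMSO wells rate and 0% = substrate alone blank rate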
M1 ag: agonists of M1 muscarinic receptor. CHO-M1 cells, Fluo-4 calcium fluorescence, agonist mode; active compounds read high. B-score at 10 µM. actives 3% (n = 64,000);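 active = fluorescence rise, raw or as B-score row- and column-corrected plate score, outside the 99.7% band of its plate's samples, either direction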
WNV protease inh: WNV NS2B-NS3 proteinase inhibition; P06935; WNV NS2B-NS3 protease, fluorogenic substrate Ex360/Em465; active compounds read low; z-score (concentration not given with the values); actives 0.18% (n = 65,000); AID 577; in the data active = z-score below about -3
Target sequence (P06935 1371-1501 limits assumed): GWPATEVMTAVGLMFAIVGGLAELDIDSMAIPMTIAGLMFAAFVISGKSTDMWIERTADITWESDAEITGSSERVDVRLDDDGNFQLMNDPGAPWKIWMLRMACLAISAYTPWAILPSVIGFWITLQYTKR
Target sequence (P06935 1502-1679 limits assumed): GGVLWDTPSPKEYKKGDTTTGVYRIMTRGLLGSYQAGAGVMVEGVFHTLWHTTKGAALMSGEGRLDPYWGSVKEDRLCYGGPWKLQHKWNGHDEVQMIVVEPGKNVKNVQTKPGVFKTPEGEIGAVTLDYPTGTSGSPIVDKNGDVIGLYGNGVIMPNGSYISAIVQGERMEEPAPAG
Autofluor 339: intrinsic fluorescence of library compounds, ex339/em460 – biochemical, MLSMR library, data from DPM-DC assay, artefact control, profiling panel. compound autofluorescence, ex339/em460 nm, NADH buffer; active compounds read high; 1 = no-compound wells, NADH background. fluorescence fold increase at 10 µM. actives 5.5% (n = 65,000). AID 709;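 active = at 10 µM, mean starting fluorescence two-fold or more over control wells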;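 note: signal is the first read of a kinetic run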
M1 antagonist: antagonists of rat M1 muscarinic receptor | P08482 | CHO-M1 cells, Fluo-4 calcium, ACh EC80 antagonist mode; active compounds read low | B-score at 10 µM | actives 3.4% (n = 64,000);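 active = calcium fluorescence response, raw or row-and-column corrected B-score, differing from the plate sample mean either way at a set confidence level, mostly lower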
Abs 340nm: compound absorbs light at 340 nm. fold change at 10 µM. compound absorbance at 340 nm, fold over control. AID 708. 65,000 tested, under 10 active;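 active = at 10 µM dose, initial 340 nm absorbance at least 2 fold that of control wells; inactive = change under 2 fold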;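 note: initial absorbance extrapolated from kinetic A340 decline of NADH oxidation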
M1 agonist conf: rat M1 muscarinic agonism, confirmation | fluorescence change (max-min) at 10 µM | AID 1488 | shares compounds with M1 ag | actives 19% (n = 1,700) | CHO-M1 cells, Fluo-4 calcium fluorescence, agonist mode; actives lie on both sides;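 active = fluorescence change differs from the solvent-only DMSO control mean at a set confidence level in both duplicate runs; inconclusive = differs from solvent-only control mean in just one of two runs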;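 note: an EC20 dose of acetylcholine follows compound addition during the same imaging run; raw fluorescence intensity difference in instrument units with no normalization to controls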
M4 agonist ctr: activates rat M4 receptor in counter-screen for M1 agonists; AID 1741; shares compounds with M1 ag; CHO M4/Gqi5 cells, Fluo-4 calcium fluorescence, agonist mode; actives lie on both sides; actives 9% (n = 1,700); fluorescence change (max-min) at 10 µM;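 active = fluorescence change differing from the plate's solvent-only control wells at 99.7% confidence in both duplicates, whether higher or lower; inconclusive = differs from solvent controls in only one of two duplicates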
* hit, by the source's call; i = inactive; ? = inconclusive; / = no result given.

SMILES	BAP1 block	M1 ag	WNV protease inh	Autofluor 339	M1 antagonist	Abs 340nm	M1 agonist conf	M4 agonist ctr
CCn1c(=O)cc(SCC(=O)N2CCN(c3ccccn3)CC2)c2ccccc21	i	5.87*	-1.19	1.19	-1.87	1.06	-29.5*	-38.1
O=C(O)c1cccc(NS(=O)(=O)c2cccc(S(=O)(=O)c3ccc(Cl)cc3)c2)c1	i	/	/	/	/	/	/	/
CCOc1ccc(Oc2cc(NC(=O)c3cc4n(n3)C(C(F)(F)F)CC(c3ccc5c(c3)OCO5)N4)cc([N+](=O)[O-])c2)cc1 (stereo not given)	i	/	/	/	/	/	/	/
CCCNC(=O)c1c(NC(=O)c2ccccc2C)sc2c1CCC2	i	/	/	/	/	/	/	/
O=C(NCc1ccco1)c1cc(-c2ccncc2)nc2ccccc12	i	-1.06	1.21	1.13	-0.996	1.07	/	/
CCCn1nc(-c2ccccc2)c2nc3ccccc3nc21	i	475*	0.41	2.39*	0.498	1.05	492*	1201*
CCOC(=O)N1CCN(S(=O)(=O)c2cc(Br)cc3c2N(C(C)=O)C(C)C3)CC1 (stereo not given)	/	-0.035	0.18	1.05	0.126	0.98	/	/
NC(=O)c1ccccc1NC(=O)C(F)(F)F	i	/	/	/	/	/	/	/
C=CCNc1ncnc2c1[nH]c1ccc(C)cc12	/	4.24*	-0.73	3.99*	-0.467	1.02	17.9	-21.7
COC(=O)c1ccc(C=Nc2c(C)n(C)n(-c3ccccc3)c2=O)cc1	i	/	/	/	/	/	/	/
N=c1nc(N2CCCCC2)cc(N)n1O	i	10.1*	-0.06	1.02	-0.316	0.98	-4.37	-26.4
O=C(NCCc1cccc(Cl)c1)c1cccnc1	i	10.6*	-0.07	1.02	-4.36*	0.98	-1.46	-20.6
O=C(O)CCSc1nnnn1-c1ccccc1	i	0.467	1.28	1.05	0.421	0.98	/	/
Nc1ccc2c(C(F)(F)F)cc(=O)oc2c1	i	26.4*	0.4	3.73*	0.198	1.04	171*	146
Cc1ccccc1CS(=O)(=O)Cc1ccc(C(=O)N2CCOCC2)o1	i	0.538	0.9	1.05	0.238	1	/	/
CCc1ccc(-c2cn3c4ccccc4nc3n2CCCCl)cc1	i	/	/	/	/	/	/	/
Cc1ccc(NC(=O)CCSc2nnnn2-c2ccc3c(c2)OCO3)cc1C	i	-2.71*	0.72	1.1	-0.17	1	-5.81	-19.3
Clc1ccc2c(c1)CNc1c(ncnc1N1CCOCC1)O2	i	2.72*	-1.16	1.08	-1.97*	1.04	?	-74.4
Cc1ccc(C(O)c2nc3ccccc3n2C(C)C)cc1 (stereo not given)	i	0.0374	-0.24	1.01	-0.575	0.99	/	/
CCN1CCCC1CN=Cc1c(O)n(-c2ccccc2)c(=O)c2ccccc12 (stereo not given)	i	5.72*	-0.66	1.12	0.187	1.04	5.29	-72.4
Cc1cc(=O)oc2cc(OCc3ccccc3F)c(Cl)cc12	i	/	/	/	/	/	/	/
CCCc1cc(=O)[nH]c(Nc2ccc(N3CCCCC3)cc2)n1	i	0	-1.15	1.09	1.6	1.06	/	/
O=C(c1cc(-c2ccccc2)nc2ccccc12)N1CCN(c2ccccn2)CC1	i	4.07*	-0.32	1.03	-1.2	1.08	-15.8	-41
Cc1ccc2nc(-c3ccccn3)cc(C(=O)NC3CCN(C)CC3)c2c1	i	-2.28*	-0.26	2.95*	-0.177	1.09	-20.2	-46
c1ccc(-n2nnnc2SCCCSc2nc3ccccc3s2)cc1	/	26.8*	0.03	1.08	-0.854	1.01	26.4	?
SMILES	BAP1 block	M1 ag	WNV protease inh	Autofluor 339	M1 antagonist	Abs 340nm	M1 agonist conf	M4 agonist ctr
Cc1ccccc1Cn1ccc(NC(=O)c2cnn3c(C(F)(F)F)cc(-c4ccco4)nc23)n1	/	9.18*	-0.72	1.06	-2.65*	1.02	?	?
COc1ccc(C=Cc2ccc([N+](=O)[O-])cc2)c(OC)c1	i	/	/	/	/	/	/	/
O=C(COc1ccccc1[N+](=O)[O-])Nc1ccccc1[N+](=O)[O-]	i	/	/	/	/	/	/	/
c1ccc(-c2nc(NCCCN3CCOCC3)c3ccccc3n2)cc1	i	2.59*	-0.29	1.08	-0.155	1.1	-8.41	-11.3
N#Cc1c(-c2ccc3c(c2)OCO3)csc1N	i	3.16*	0.36	1.03	-0.0478	1.01	-0.0415	-29.4
O=C(NCc1cccnc1)c1cccc(Cl)c1	i	0.821	-0.12	1.07	0.101	1.01	/	/
O=C(CSc1nc2ccc(Cl)cc2[nH]1)NCc1ccco1	i	3.07*	1.12	0.99	-0.366	0.98	-24.9*	-74*
COc1ccc(-n2c(C)cc(C(=O)COC(=O)Cn3cnc4ccccc43)c2C)cc1	i	5.49*	0.37	1.1	-3.36*	1	?	-36.6
CCSc1nc2c(c(=O)n1C1CCOC(C)(C)C1)C1(CCCCC1)Cc1ccccc1-2 (stereo not given)	i	/	/	/	/	/	/	/
CCOCCCn1cnc2c(c1=O)c1nc3ccccc3nc1n2-c1ccccc1	i	3.9*	-0.4	2.97*	0.0575	1.13	?	-37.5
CCCCN1CCCCC1C(=O)Nc1c(C)cc(C)cc1C (stereo not given)	i	-0.363	0.07	1.06	0.0118	0.98	/	/
O=C(Cn1ncc2c(=O)oc3ccccc3c21)N1CCCN(Cc2ccccc2F)C1	i	5.98*	2.28	1.1	-0.879	1.05	-9.98	-32.8
CCOc1ccc(C2C(C#N)=C(N)N3C(=C2C#N)Sc2ccccc23)cc1 (stereo not given)	i	9.91*	0.04	1.58	-0.441	1.07	?	?
N#CC1(c2nc3ccccc3[nH]2)CC1c1ccc2c(c1)OCO2 (stereo not given)	i	2.88*	1.14	1.24	0.291	1.05	-33.6*	-81.9
CCCN(CCC)c1nc(C)cc(C(C#N)c2nc3ccccc3o2)n1 (stereo not given)	i	6.44*	-0.84	2.18*	0.189	1.04	4.7	-23.9
N#CCCN1CCN(S(=O)(=O)c2ccc(S(=O)(=O)N3CCCCCC3)cc2)CC1	i	-0.424	-0.74	1.09	-0.0937	1.07	/	/
COc1ccc(N=c2oc3cc(OC(C)=O)ccc3cc2C(=O)NC(C)=O)cc1	i	/	/	/	/	/	/	/
CCOC(=O)c1cc2c(=O)n3ccccc3nc2n(CCCOC)c1=NC(=O)c1cccnc1	/	-0.252	/	1.72	0.647	1.09	/	/
CC(=O)Nc1c(C(=O)c2ccc(F)cc2)oc2ccccc12	/	-1.26	1.32	1.16	-0.0061	1.14	/	/
